The molecules below were run against AMP-activated protein kinase, AMPK (Homo sapiens) (UniProt P54646+O43741+P54619+Q9UGJ0+Q9Y478+Q13131+Q9UGI9) (assay: AMP-dependent Kinase enzyme assay. An in vitro enzyme assay that detects ADP turnover that is directly proportional to AMPK activity. This uses naive AMPK that is activated during the assay with MK-8722). Conditions: 30 µM.
Format: functional
Design: scale not given: direction of the effect not stated beside the values

First: O=C(c1ccncc1)N1CCCC(C2=Nc3ccccc3S(=O)(=O)N2)C1 (stereo not given)
Second: CNc1nc(C(=O)N2CCCC(COc3ccc(F)cc3)C2)cs1 (stereo not given)
The Percent Effect of the first is lower: 8.81% for the first, 63.7% for the second.

Going from CCN(C)S(=O)(=O)N1CCC(C(O)c2ccc(F)cc2)CC1 (stereo not given) to CCC1(CC)CC(=O)N(CC(O)c2ccc(F)cc2)C1=O (stereo not given), the Percent Effect rises from -1.14% to 8.69%.

Going from Cc1nc(O)cc(CN2C[C@H](NS(=O)(=O)N(C)C)[C@@H](C3CC3)C2)n1 to Cc1nc(-c2ccnn2C)cc(C2CCCN(S(C)(=O)=O)C2)n1 (stereo not given), the Percent Effect rises from -5.32% to 13.9%.

First: Cc1ccccc1[C@@H]1CN(Cc2ccc(C(F)(F)F)nc2)C[C@H]1C(=O)O
Second: CCC[C@@H]1CN(Cc2ccc(C(F)(F)F)nc2)C[C@H]1NS(C)(=O)=O
The Percent Effect of the first is lower: -5.65% for the first, 4.44% for the second.

Compared with Cc1n[nH]c(C)c1CCN(C)C(=O)c1ccc(CN2CCCCC2)cc1, Cc1nc(N(C)C)ncc1C(=O)N(Cc1ccncc1)CC1CCCO1 (stereo not given) is lower in Percent Effect: -2.68% for the first, -6.01% for the second.

Going from O=c1c(CN2CCOCC2)coc2ccc(Cl)cc12 to CC1CN(Cc2cccc(CNC3CCCC3)c2)CCO1 (stereo not given), the Percent Effect rises from -2.73% to 2.35%.

Compared with COc1ccc(S(=O)(=O)Nc2cccnc2-n2cncn2)c(C)c1, O=S(=O)(NCc1ccnc(-n2ccnc2)c1)c1cncc(Cl)c1 is higher in Percent Effect: -5.19% for the first, 0.0234% for the second.

First: COCCN(C)C[C@@H]1CN(c2cc(C)nc3ccccc23)C[C@@H]1CO
Second: CN(CC1(CO)CCCC1)c1nc2c(c(=O)[nH]1)Cc1ccccc1OC2
The Percent Effect of the first is lower: -6.62% for the first, 6.29% for the second.

First: Cc1cc(-c2cnc(N3CCC(O)CC3)nc2C(C)C)on1
Second: CCn1ncnc1C(C)Nc1cc(C2CCNCC2)nc(C)n1 (stereo not given)
The Percent Effect of the first is higher: 20.1% for the first, -7.46% for the second.

First: c1cnc(N2CCC(OCC3CCCCO3)CC2)nc1 (stereo not given)
Second: COc1ccc2c(c1)CCCN(C(=O)NCC1CCCO1)C2 (stereo not given)
The Percent Effect of the first is lower: 2.8% for the first, 5.17% for the second.

Going from CCNC(=O)NCc1ccc(-n2ccc(C(F)(F)F)n2)cc1 to COC(=O)C1CN(Cc2ccn(-c3ccc(F)cc3)n2)C[C@@H](C)O1 (stereo not given in full), the Percent Effect falls from -2.79% to -6.96%.

Compared with COc1ccc2c(c1)CCCC2CC(=O)NCC(=O)O (stereo not given), CCOC(=O)C1(NCC(=O)Nc2cc(C)ccc2OC)CCCC1 is lower in Percent Effect: 3.73% for the first, 0.781% for the second.

First: N#Cc1cccc(NC(=O)N[C@H](CO)Cc2ccc(O)cc2)c1
Second: O=C(CCCn1ccnc1)NC1CCCN(c2ccccc2Cl)C1 (stereo not given)
The Percent Effect of the first is higher: 6.46% for the first, 6.12% for the second.

First: Cc1cc(C)n(C2CN(C(=O)c3cn4ccsc4n3)C2)n1
Second: Cn1ccnc1CNC(=O)c1cncc(C2CCNCC2)n1
The Percent Effect of the first is lower: -4.27% for the first, 1.13% for the second.

Going from CCc1noc(CN2CCN(C(=O)OC(C)(C)C)C(C)C2)n1 (stereo not given) to Nc1nccnc1C(=O)NC1CCCN(Cc2c(F)cccc2F)C1 (stereo not given), the Percent Effect rises from 6.06% to 26.8%.

Compared with COCCCC1(CO)CCCN(C(=O)c2cnc3c(c2)CCCC3)C1 (stereo not given), CN1CCN(C(=O)C2(NC(N)=O)CCCCC2)Cc2ccccc21 is higher in Percent Effect: -2.32% for the first, 0.804% for the second.

Compared with CN1CC(c2ccccc2)CC2(CCN(Cc3ncc[nH]3)CC2)C1 (stereo not given), COC(=O)N1CCCCC1C(=O)N1CCC(c2ccncc2)CC1 (stereo not given) is higher in Percent Effect: -6.61% for the first, 1.07% for the second.

First: COc1ccc(CN(C)Cc2c(C)noc2C)c(Cl)c1OC
Second: Cc1cc(CNS(C)(=O)=O)ccc1N(C)C
The Percent Effect of the first is higher: 6% for the first, 1.62% for the second.

Going from COCCN(CC(F)F)c1cc(C(F)(F)F)nc2ncnn12 to Cc1nccc(C2(C)CCCNC2)n1 (stereo not given), the Percent Effect rises from 3.49% to 13.7%.

First: CC1CCC(O)(CSc2nnnn2C2CC2)CC1 (stereo not given)
Second: CN1CCN(C2CCN(C(=O)CCC3CCCC3)CC2)CC1
The Percent Effect of the first is lower: 6.07% for the first, 7.72% for the second.
